# Source: PubChem BioAssay (NCATS)
# Calls of active or inactive are those of the source. The call rests on the fitted dose curve.
# Target: Glucocorticoid receptor (Homo sapiens) (UniProt P04150)
# Experiment: GR-EFC Redistribution (AID 451)
# Settings: CHO-K1 GR-EFC translocation, beta-gal luminescence, 2 h
# Excerpt: NIH Molecular Libraries Screening Centers Network [MLSCN]
# NIH Chemical Genomics Center [NCGC]
# The glucocorticoid receptor (GR) is a cytoplasmic receptor that belongs to the nuclear receptor family of ligand-dependent transcription factors. Upon glucocorticoid binding to its receptor, the glucocorticoid-GR complex translocates into the nucleus, where it binds as a dimer to specific DNA sequences (glucocorticoid response elements), enhancing or suppressing transcription of a wide variety of glucocorticoid-responsive genes. In addition to their important roles in normal physiology and metabolism, glucocorticoids are administered exogenously as treatments for a wide variety of allergic, autoimmune, and neoplastic conditions. Identification of compounds that modulate aspects of GR signalling would be useful in dissecting glucocorticoid response pathways as well as developing GR modulators with more targeted clinical effects.
# Traditionally, GR modulators have been identified using receptor binding or direct transactivation assays. However, assays for glucocorticoid-dependent nuclear translocation can also be used to screen for compounds affecting GR signaling.
# Immunocytochemical staining has been used to assay for GR translocation, but is not suitable for high throughout screening due to the multiple reagent addition and wash steps required. Recently, a novel cell-based GR assay in Enzyme Fragment Complementation (EFC) format was developed by DiscoveRx (Fremont, CA). The assay uses EFC of b-galactosidase (b-gal) as an indicator of GR-translocation in engineered CHO-K1 biosensor cells. The enzyme acceptor (EA) fragment of b-gal resides in the nucleus , as designed through the use of a proprietary set of sequence additions and modifications. The small peptide enzyme donor (ED) fragment of b-gal is fused directly to the C-terminus of GR, and is localized in the cytoplasm is the absence of receptor signaling. Upon binding to a GR ligand, the complex translocates to the nucleus, where intact enzyme activity is restored by complementation and b-gal activity is detected. We optimized this GR-EFC assay in homogenous 1536-well plate assay format for high throughput screening.
# NCGC Assay Protocol Summary:
# CHO-K1 cells stably expressing NLS-enzyme acceptor fragment (EA) of b-gal and GR-enzyme donor (ED) fragment of b-gal were maintained in F12 medium (Invitrogen, Carlsbad, CA) at 37 Celsius degrees under a humidified atmosphere containing 5% CO2 and 95% air. The medium contained 10% FBS, 2 mM L-glutamine, 50 U/ml penicillin 50 ug/ml streptomycin, and 250 ug/ml hygromycin and 500 ug/ml G418 (Invitrogen).
# GR-translocation was measured beta-gal enzyme activity using the PathHunter Detection Kit containing cell membrane permeablizing reagent and beta-gal substrate (DiscoveRx, Fremont, CA). All compounds were screened as titrations from 0.6 nM to 46 uM final concentration. The assay was performed in 1536-well format as follows:
# 5 uL cell suspension (1,000 cells)/well
# Incubation at 37 Celsius degrees for two hours
# 1.25 uL 1X detection buffer from the kit supplied by DiscoveRx
# Incubation at room temperature for one hour
# Read plate in luminescence mode in ViewLux plate reader (PerkinElmer)
# Keywords: NIH Roadmap, MLSCN, MLI, MLSMR, GR-EFC, GREFC, qHTS, NCGC
# Potency means the concentration at half of the fitted maximal effect.
# Chain of Glucocorticoid receptor (Homo sapiens) (P04150 whole entry, looked up): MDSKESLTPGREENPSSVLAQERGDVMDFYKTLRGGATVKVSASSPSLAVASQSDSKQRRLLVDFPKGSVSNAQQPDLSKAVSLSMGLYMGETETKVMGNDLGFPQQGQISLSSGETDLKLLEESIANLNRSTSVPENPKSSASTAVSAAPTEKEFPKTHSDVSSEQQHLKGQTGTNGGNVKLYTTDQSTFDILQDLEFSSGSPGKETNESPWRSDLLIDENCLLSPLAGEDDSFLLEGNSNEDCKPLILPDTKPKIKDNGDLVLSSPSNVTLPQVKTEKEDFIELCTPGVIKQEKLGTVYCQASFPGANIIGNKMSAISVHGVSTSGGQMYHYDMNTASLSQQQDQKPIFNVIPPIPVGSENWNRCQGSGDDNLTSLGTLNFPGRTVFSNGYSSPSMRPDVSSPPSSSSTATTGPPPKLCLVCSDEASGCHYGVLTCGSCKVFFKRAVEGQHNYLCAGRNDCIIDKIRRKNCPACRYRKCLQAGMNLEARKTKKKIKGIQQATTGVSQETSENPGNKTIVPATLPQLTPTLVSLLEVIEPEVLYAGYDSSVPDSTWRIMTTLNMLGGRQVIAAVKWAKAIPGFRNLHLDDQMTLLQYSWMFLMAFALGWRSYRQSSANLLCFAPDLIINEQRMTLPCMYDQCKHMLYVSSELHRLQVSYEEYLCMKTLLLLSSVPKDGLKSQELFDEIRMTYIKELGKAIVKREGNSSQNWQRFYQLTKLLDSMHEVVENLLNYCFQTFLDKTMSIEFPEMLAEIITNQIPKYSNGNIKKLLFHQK
row,Structure (SMILES),Potency
1,CCNc1ncc2nc(-c3ccccc3)c(=O)n(Cc3cccs3)c2n1,> 46 µM (inactive)
2,Cc1ccccc1-c1cc(N(C)C)ncn1,> 46 µM (inactive)
3,CNc1ccnc(-c2ccccc2C(F)(F)F)n1,> 46 µM (inactive)
4,Cn1c(=O)c(-c2cccs2)nc2cncnc21,> 46 µM (inactive)
5,O=C(c1csnn1)N1CCC2(CC1)CCN(c1ccccc1)CC2,> 46 µM (inactive)
6,Cc1nc2cnc(N3CCOCC3)nc2n(Cc2ccc(F)cc2)c1=O,> 46 µM (inactive)
7,C[C@@]12C(=O)OC(=O)[C@]1(C)[C@H]1CC[C@@H]2O1,> 20.6 µM (inactive)
8,COc1ccc(-c2nc3cnc(Nc4ccccc4)nc3n(Cc3cccs3)c2=O)cc1,> 46 µM (inactive)
9,N#CCCn1c(=O)c(CCc2ccccc2)nc2cnc(Oc3cccc(Cl)c3)nc21,> 46 µM (inactive)
10,COC(=O)c1c(-c2cc(OC)c(OC)c(OC)c2)c2ccc(OCc3ccccn3)cc2c(=O)n1-c1ccc(N)cc1,> 46 µM (inactive)
11,Cc1noc(C)c1-c1cc(N(C)C)ncn1,> 46 µM (inactive)
12,Cn1cc(-c2nc3cnc(N4CCNCC4)nc3n(CCC#N)c2=O)c2ccccc21,> 46 µM (inactive)
13,Cc1noc(C)c1C(=O)N1CCC2(CCN(Cc3ccc(C#N)cc3)CC2)CC1,> 46 µM (inactive)
14,COCCn1c(=O)c(CCc2ccccc2)nc2cnc(OC)nc21,> 46 µM (inactive)
15,CCNc1ncc2nc(-c3cn(C)c4ccccc34)c(=O)n(C)c2n1,> 46 µM (inactive)
16,COc1ccc(C(=O)N2CCC3(CC2)CN(C(=O)Nc2cccc(C#N)c2)C3)cc1,> 46 µM (inactive)
17,CCn1c(=O)c2[nH]c(-c3ccccc3)nc2n(CC)c1=O,> 46 µM (inactive)
18,COc1ccccc1-c1cncnc1NCCNC(C)=O,> 46 µM (inactive)
19,Cn1c(=O)c(-c2ccc(Cl)cc2)nc2cnc(Nc3ccccc3)nc21,> 46 µM (inactive)
20,O=C(c1cccc(F)c1)N1CCC2(CCCN(c3ncccn3)C2)CC1,> 46 µM (inactive)

row,Structure (SMILES),Potency
1,Cc1noc(C)c1-c1cncnc1NCCN1CCOCC1,> 46 µM (inactive)
2,Cc1nc2cnc(N3CCN(C)CC3)nc2n(-c2ccccc2)c1=O,> 46 µM (inactive)
3,O=C(Nc1cccc(F)c1)N1CCCC2(CCNCC2)C1,> 46 µM (inactive)
4,CC(=O)NCCNc1nc(-c2ccccc2C(F)(F)F)nc2ccccc12,> 46 µM (inactive)
5,CC(C)NC(=O)N1CCC2(CC1)CCN(C(=O)c1cccc(F)c1)CC2,> 46 µM (inactive)
6,COc1ccc(-n2c(=O)cnc3cnc(N(C)C)nc32)cc1,> 46 µM (inactive)
7,c1nc(N2CCNCC2)c2cc(-c3ccoc3)ccc2n1,> 46 µM (inactive)
8,COC(=O)N1CCC[C@@]2(CCN(c3ccncc3)C2)C1,> 46 µM (inactive)
9,N#Cc1cccc(-c2cncnc2NCc2cccs2)c1,> 46 µM (inactive)
10,c1nc(NC2CCNCC2)c2cc(-c3ccc4c(c3)OCO4)ccc2n1,> 46 µM (inactive)
11,COC(=O)N1CCC2(CCN(Cc3nccs3)CC2)CC1,> 46 µM (inactive)
12,CC(C)NC(=O)N1CCCC2(CCN(C(=O)c3cccc(F)c3)CC2)C1,> 46 µM (inactive)
13,CC(=O)N1CCC2(CCCN(c3ccccc3)C2)CC1,> 46 µM (inactive)
14,CCNc1ncc2nc(C)c(=O)n(Cc3cccs3)c2n1,> 46 µM (inactive)
15,COCCNc1ncncc1-c1c(C)noc1C,> 46 µM (inactive)
16,CN(C)c1ccc(-c2nccc(NCCN3CCOCC3)n2)cc1,> 46 µM (inactive)
17,Cc1cnc(CNc2ncncc2-c2cccnc2)cn1,> 46 µM (inactive)
18,c1ccc(CNc2ccnc(-c3ccoc3)n2)cc1,> 46 µM (inactive)
19,COc1ccc(NC(=O)N2CCCC3(CCN(C(=O)c4csnn4)CC3)C2)cc1,> 46 µM (inactive)
20,O=C(c1ccncc1)N1CCC2(CC1)CN(C(c1ccccc1)c1ccccc1)C2,> 46 µM (inactive)
